# Measured values as given in PubChem BioAssay (EPA / NIEHS).
# Records with an inconclusive call do not appear. Active and inactive are the calls of the source. The calls were made as follows, unless noted: active = hit-call score of the fitted dose curve at least 0.9, where 1 is the maximum; inconclusive = response in the unintended direction; inactive = score below 0.9.
# Experiments:
# [1] = ATG_TAL_CIS: Attagene CIS-FACTORIAL HepG2 Assay for human TAL Basal Promoter (AID 2282966; active = hit-call score of the fitted dose curve at least 0.9, where 1 is the maximum; inactive = score below 0.9;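 also: background control endpoint measuring basal TAL promoter reporter mRNA not a specific factor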); conditions: HepG2 Attagene cis-factorial TAL promoter reporter; actives raise or lower the signal
# Procedure, shortened: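 HepG2 cells were transiently transfected with promoter-driven multiplexed reporter units and dosed for 24 h. Reporter mRNA was measured by RT-PCR with capillary electrophoresis fluorescence; bidirectional fits used DMSO as baseline, serving as a background control.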
# [2] = ATG_VDRE_CIS: Attagene CIS-FACTORIAL HepG2 Assay for human Vitamin D Receptor Element (VDRE) (AID 2282968; active = hit-call score of the fitted dose curve at least 0.9, where 1 is the maximum; inactive = score below 0.9); conditions: HepG2 VDRE cis-reporter transcription, actives raise or lower the signal
# Procedure, shortened: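 In transiently transfected HepG2 liver cells, gain or loss of reporter mRNA after 24 h exposure is scored relative to DMSO, using fluorescence detection by capillary electrophoresis of RT-PCR products.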
# [3] = biological target: Nuclear receptor subfamily 1 group I member 3 (Homo sapiens) (UniProt Q14994); test: ATG_CAR_TRANS: Attagene TRANS-FACTORIAL HepG2 Assay for human Constitutive Androstane Receptor (CAR) (AID 2282969); conditions: HepG2 Attagene TRANS-FACTORIAL CAR reporter;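 also: activators raise reporter mRNA above DMSO so AC50 marks induction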
# Sequence of Nuclear receptor subfamily 1 group I member 3 (Homo sapiens) (Q14994 whole entry, looked up, the tested form may be a part): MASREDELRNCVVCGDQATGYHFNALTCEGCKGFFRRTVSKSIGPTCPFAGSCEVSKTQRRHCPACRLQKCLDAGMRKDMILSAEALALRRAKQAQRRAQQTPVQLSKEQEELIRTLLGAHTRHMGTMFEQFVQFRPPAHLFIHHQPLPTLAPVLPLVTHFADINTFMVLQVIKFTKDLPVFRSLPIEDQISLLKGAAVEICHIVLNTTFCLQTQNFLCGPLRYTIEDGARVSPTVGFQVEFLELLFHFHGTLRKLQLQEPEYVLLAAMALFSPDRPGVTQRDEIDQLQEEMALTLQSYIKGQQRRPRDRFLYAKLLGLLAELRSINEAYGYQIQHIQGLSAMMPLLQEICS
# Procedure, shortened: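 Readout is reporter mRNA induction, quantified by fluorescent primer extension and capillary electrophoresis after RT-PCR. Cells were HepG2 transiently carrying chimeric NR-Gal4 constructs with GAL4-UAS reporters, treated for 24 h; activity scored upward from DMSO.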
# [4] = biological target: Estrogen receptor (Homo sapiens) (UniProt P03372); test: ATG_ERa_TRANS: Attagene TRANS-FACTORIAL HepG2 Assay for human Estrogen Receptor alpha (ERa) (AID 2282970); conditions: HepG2 Attagene TRANS ERa GAL4 reporter, mRNA
# Sequence of Estrogen receptor (Homo sapiens) (P03372 whole entry, looked up, the tested form may be a part): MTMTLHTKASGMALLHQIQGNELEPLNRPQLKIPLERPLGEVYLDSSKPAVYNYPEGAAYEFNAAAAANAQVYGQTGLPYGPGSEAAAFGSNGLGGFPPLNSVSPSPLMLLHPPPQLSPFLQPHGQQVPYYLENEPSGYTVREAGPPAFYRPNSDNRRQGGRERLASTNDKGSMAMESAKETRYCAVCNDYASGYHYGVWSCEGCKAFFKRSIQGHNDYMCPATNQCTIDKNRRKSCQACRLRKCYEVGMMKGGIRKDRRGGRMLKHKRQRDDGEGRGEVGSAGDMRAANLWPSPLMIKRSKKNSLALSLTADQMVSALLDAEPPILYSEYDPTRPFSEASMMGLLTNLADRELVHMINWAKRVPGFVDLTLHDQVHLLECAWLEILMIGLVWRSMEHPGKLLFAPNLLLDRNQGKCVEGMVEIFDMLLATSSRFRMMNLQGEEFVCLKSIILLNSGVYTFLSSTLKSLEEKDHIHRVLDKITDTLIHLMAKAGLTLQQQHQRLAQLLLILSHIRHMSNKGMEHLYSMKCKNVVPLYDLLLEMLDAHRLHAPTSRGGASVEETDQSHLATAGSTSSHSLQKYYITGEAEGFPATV
# Procedure, shortened: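 HepG2 cells transiently transfected with multiplexed GAL4-UAS reporter units; ERa activity read via exogenous chimeric NR-Gal4 protein. After 24 hour compound exposure, reporter mRNA measured by RT-PCR with 6-FAM labelling and capillary electrophoresis; gain-of-signal fitted relative to DMSO.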
# [5] = biological target: X-box-binding protein 1 (Homo sapiens) (UniProt P17861); test: ATG_Xbp1_CIS: Attagene CIS-FACTORIAL HepG2 Assay for human X-box Binding Protein 1 (XBP1) (AID 2282972; active = hit-call score of the fitted dose curve at least 0.9, where 1 is the maximum; inactive = score below 0.9); conditions: HepG2 XBP1 cis-element reporter, Attagene multiplex; actives raise or lower the signal
# Procedure, shortened: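 HepG2 cells transiently transfected with multiple cis-element reporter units report endogenous TF activity; 24 h exposure, then reporter mRNA measured by RT-PCR, 6-FAM labelling, HpaI digestion and capillary electrophoresis. Bidirectional fitting versus DMSO.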
# [6] = ATG_M_19_TRANS: Attagene TRANS-FACTORIAL HepG2 Assay for M19 Transcription Factor (Internal Marker) (AID 2282974); conditions: HepG2 Attagene TRANS-FACTORIAL M19 internal marker reporter
# Procedure, shortened: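 Background-control readout: after 24 h chemical exposure of transfected HepG2 carrying GAL4-driven reporter units, RNA was reverse-transcribed, amplified, fluorescently labeled and sized by capillary electrophoresis; gain-of-signal fit against DMSO.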
# [7] = biological target: Glucocorticoid receptor (Homo sapiens) (UniProt P04150); test: ATG_GR_TRANS: Attagene TRANS-FACTORIAL HepG2 Assay for human Glucocorticoid Receptor (GR) (AID 2282978); conditions: HepG2 Attagene TRANS GR reporter, mRNA transcription;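 also: activators score as hits since higher reporter transcript over DMSO is fitted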
# Sequence of Glucocorticoid receptor (Homo sapiens) (P04150 whole entry, looked up, the tested form may be a part): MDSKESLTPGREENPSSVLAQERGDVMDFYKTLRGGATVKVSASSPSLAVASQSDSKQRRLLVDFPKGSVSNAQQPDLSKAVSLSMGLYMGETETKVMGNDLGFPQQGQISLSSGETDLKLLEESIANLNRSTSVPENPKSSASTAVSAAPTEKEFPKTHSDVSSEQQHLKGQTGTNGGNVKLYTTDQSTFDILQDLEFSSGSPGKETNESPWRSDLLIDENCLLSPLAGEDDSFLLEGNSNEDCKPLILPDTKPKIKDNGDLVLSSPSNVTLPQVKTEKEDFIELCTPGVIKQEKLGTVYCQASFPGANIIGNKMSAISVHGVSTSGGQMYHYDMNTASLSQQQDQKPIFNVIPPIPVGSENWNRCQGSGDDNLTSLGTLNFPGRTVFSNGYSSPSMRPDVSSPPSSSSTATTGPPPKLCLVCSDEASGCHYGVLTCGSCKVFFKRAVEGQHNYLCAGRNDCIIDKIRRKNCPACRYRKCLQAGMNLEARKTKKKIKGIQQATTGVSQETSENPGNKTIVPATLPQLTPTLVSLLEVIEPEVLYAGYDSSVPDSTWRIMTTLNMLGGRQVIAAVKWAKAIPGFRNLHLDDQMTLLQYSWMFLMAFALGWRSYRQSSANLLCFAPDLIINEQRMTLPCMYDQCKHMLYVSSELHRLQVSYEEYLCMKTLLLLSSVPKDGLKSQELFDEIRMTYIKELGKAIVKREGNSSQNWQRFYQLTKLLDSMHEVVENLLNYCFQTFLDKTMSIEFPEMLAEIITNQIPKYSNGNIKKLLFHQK
# Procedure, shortened: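 Readout is reporter transcript from a chimeric GR-Gal4 acting on GAL4-UAS in transfected human HepG2 liver cells after 24 h exposure, quantified by RT-PCR and capillary electrophoresis. Activation fitted upward against DMSO.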
# [8] = biological target: Bile acid receptor (Homo sapiens) (UniProt Q96RI1); test: ATG_FXR_TRANS: Attagene TRANS-FACTORIAL HepG2 Assay for Farnesoid X Receptor (FXR) (AID 2282979); conditions: HepG2 Attagene TRANS FXR-GAL4 reporter transcription;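 also: hits raise reporter mRNA above DMSO so AC50 marks FXR activation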
# Sequence of Bile acid receptor (Homo sapiens) (Q96RI1 whole entry, looked up, the tested form may be a part): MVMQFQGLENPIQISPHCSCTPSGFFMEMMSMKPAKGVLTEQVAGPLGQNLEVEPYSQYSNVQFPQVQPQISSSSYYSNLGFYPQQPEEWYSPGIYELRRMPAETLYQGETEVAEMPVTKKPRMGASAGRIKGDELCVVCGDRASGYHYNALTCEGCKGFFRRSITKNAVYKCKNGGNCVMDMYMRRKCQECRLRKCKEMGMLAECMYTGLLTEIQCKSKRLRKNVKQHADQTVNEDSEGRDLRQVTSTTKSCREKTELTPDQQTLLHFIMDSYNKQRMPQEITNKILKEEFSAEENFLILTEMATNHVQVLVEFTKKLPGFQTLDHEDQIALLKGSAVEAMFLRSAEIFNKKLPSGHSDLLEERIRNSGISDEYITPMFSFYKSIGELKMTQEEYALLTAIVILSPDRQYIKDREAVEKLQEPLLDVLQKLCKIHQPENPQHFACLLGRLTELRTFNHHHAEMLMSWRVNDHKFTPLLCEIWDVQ
# Procedure, shortened: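 HepG2 cells transiently transfected with reporter constructs in which a chimeric FXR-GAL4 protein drives a GAL4-UAS reporter; 24 h compound exposure. Reporter mRNA measured by RT-PCR, FAM labelling, HpaI digestion and capillary electrophoresis; gain-of-signal versus DMSO.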
# [9] = biological target: Nuclear receptor subfamily 4 group A member 2 (Homo sapiens) (UniProt P43354); test: ATG_NURR1_TRANS: Attagene TRANS-FACTORIAL HepG2 Assay for human Nuclear Receptor Related Protein 1 (NURR1) (AID 2282985); conditions: HepG2 Attagene TRANS reporter, mRNA readout
# Procedure, shortened: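 Cells: HepG2, transiently transfected. Exposure: 24 h. Detection: fluorescence of labelled RT-PCR products separated by capillary electrophoresis; upward fit versus DMSO.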
# [10] = biological target: Transcriptional activator Myb (Homo sapiens) (UniProt P10242); test: ATG_Myb_CIS: Attagene CIS-FACTORIAL HepG2 Assay for human Myeloblastosis (Myb) Proto-Oncogene Transcription Factor (AID 2282986; active = hit-call score of the fitted dose curve at least 0.9, where 1 is the maximum; inactive = score below 0.9); conditions: HepG2 Attagene CIS-FACTORIAL Myb reporter transcription; actives raise or lower the signal
# Procedure, shortened: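 Reporter mRNA is quantified by RT-PCR and capillary electrophoresis 24 h after dosing HepG2 cells transfected with cis-regulated reporter units, which track endogenous transcription factor activity. Gain and loss of signal are fitted versus DMSO baseline.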
# [11] = biological target: Androgen receptor (Homo sapiens) (UniProt P10275); test: ATG_AR_TRANS: Attagene TRANS-FACTORIAL HepG2 Assay for human Androgen Receptor (AR) (AID 2282973); conditions: HepG2 Attagene TRANS-FACTORIAL AR reporter transcription
# Sequence of Androgen receptor (Homo sapiens) (P10275 whole entry, looked up, the tested form may be a part): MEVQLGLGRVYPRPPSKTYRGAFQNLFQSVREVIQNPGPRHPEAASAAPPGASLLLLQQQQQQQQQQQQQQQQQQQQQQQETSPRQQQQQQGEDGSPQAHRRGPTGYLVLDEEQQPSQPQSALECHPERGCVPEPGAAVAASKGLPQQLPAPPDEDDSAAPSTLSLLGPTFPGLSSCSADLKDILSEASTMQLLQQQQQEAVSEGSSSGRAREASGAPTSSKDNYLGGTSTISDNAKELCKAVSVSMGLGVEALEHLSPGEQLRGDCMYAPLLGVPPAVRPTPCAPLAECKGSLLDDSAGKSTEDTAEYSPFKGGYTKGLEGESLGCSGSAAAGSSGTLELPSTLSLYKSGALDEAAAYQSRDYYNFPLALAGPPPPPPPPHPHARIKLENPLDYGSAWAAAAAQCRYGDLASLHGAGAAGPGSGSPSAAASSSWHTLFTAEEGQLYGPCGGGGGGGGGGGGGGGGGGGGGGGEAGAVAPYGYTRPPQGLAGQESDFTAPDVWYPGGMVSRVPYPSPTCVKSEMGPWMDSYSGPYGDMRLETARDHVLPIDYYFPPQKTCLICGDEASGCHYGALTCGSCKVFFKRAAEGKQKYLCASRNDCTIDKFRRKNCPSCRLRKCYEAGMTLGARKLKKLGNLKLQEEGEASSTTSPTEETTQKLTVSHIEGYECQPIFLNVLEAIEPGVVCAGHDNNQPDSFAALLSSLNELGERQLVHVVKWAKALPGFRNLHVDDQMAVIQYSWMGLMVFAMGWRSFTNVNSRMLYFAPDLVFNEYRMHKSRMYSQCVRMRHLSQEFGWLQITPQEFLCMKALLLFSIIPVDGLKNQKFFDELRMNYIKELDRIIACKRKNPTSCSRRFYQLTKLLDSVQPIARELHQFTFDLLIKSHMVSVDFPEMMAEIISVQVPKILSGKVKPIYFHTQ
# Procedure, shortened: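 HepG2 cells transiently transfected with multiplexed GAL4-UAS reporter units and chimeric NR-Gal4 fusion; 24 h compound exposure. Reporter mRNA measured by RT-PCR, 6-FAM labelling, HpaI digestion and capillary electrophoresis; gain-of-signal fitted relative to DMSO baseline.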
# [12] = ATG_M_06_TRANS: Attagene TRANS-FACTORIAL HepG2 Assay for M06 Transcription Factor (Internal Marker) (AID 2282983); conditions: HepG2 Attagene TRANS M06 internal marker reporter;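 also: reporter transcript level by RT-PCR then capillary electrophoresis fluorescence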
# Procedure, shortened: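 HepG2 cells transiently transfected with multiplexed GAL4-UAS reporter transcription units; after 24 h compound exposure, reporter mRNA measured by RT-PCR, FAM-labelled primer extension, HpaI digestion and capillary electrophoresis. Gain-of-signal fitted versus DMSO baseline; background control readout.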
# [13] = ATG_M_32_TRANS: Attagene TRANS-FACTORIAL HepG2 Assay for M32 Transcription Factor (Internal Marker) (AID 2282984); conditions: HepG2 Attagene TRANS M32 internal marker reporter
# Procedure, shortened: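 Using transiently transfected HepG2 cells exposed to test chemicals for 24 h, reporter transcripts are converted to labelled cDNA fragments and quantified by capillary electrophoresis. DMSO defines the activity baseline.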
# [14] = biological target: Steroid hormone receptor ERR1 (Homo sapiens) (UniProt P11474); test: ATG_ERRa_TRANS: Attagene TRANS-FACTORIAL HepG2 Assay for human Estrogen-Related Receptor alpha (ERRa) (AID 2282971); conditions: HepG2 Attagene TRANS reporter, ERRa transactivation
# Procedure, shortened: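 HepG2 cells transiently transfected with multiplexed GAL4-UAS reporter units reading chimeric ERRa-Gal4 activity; 24 h compound exposure. Reporter mRNA measured by RT-PCR, 6-FAM labelling, HpaI digest and capillary electrophoresis; gain of signal fitted versus DMSO baseline.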
# [15] = ATG_GAL4_TRANS: Attagene TRANS-FACTORIAL HepG2 Assay for GAL4 (Internal Marker) (AID 2282976); conditions: HepG2 Attagene TRANS GAL4 internal marker reporter
# Procedure, shortened: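 HepG2 cells transiently transfected with multiplexed GAL4-UAS reporter constructs were dosed for 24 h. Reporter mRNA was measured by RT-PCR, 6-FAM primer extension, HpaI digestion and capillary electrophoresis, and gain of signal was fitted relative to DMSO.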
# [16] = biological target: Estrogen-related receptor gamma (Homo sapiens) (UniProt P62508); test: ATG_ERRg_TRANS: Attagene TRANS-FACTORIAL HepG2 Assay for human Estrogen-Related Receptor gamma (ERRg) (AID 2282977); conditions: HepG2 Attagene TRANS reporter, ERRg transactivation;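 also: hits increase reporter signal over DMSO so potencies reflect activators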
# Sequence of Estrogen-related receptor gamma (Homo sapiens) (P62508 whole entry, looked up, the tested form may be a part): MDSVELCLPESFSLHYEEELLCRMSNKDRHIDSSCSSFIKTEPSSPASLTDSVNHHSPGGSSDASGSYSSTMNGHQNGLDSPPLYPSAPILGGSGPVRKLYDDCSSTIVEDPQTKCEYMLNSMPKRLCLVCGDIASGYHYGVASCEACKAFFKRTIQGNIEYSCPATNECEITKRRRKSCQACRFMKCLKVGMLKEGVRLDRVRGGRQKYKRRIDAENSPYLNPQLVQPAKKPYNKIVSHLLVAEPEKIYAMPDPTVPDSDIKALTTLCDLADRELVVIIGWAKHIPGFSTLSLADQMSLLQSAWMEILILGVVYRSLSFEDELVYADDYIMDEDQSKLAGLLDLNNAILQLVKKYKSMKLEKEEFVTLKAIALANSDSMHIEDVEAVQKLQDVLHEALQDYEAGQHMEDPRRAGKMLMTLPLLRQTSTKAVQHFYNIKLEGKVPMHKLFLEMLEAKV
# Procedure, shortened: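 HepG2 cells transiently transfected with multiplexed GAL4-UAS reporter units and chimeric NR-Gal4 constructs were exposed to test chemicals for 24 h. Reporter mRNA was measured by RT-PCR, 6-FAM primer extension, HpaI digestion and capillary electrophoresis; gain-of-signal versus DMSO.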
# [17] = biological target: Oxysterols receptor LXR-alpha (Homo sapiens) (UniProt Q13133); test: ATG_LXRa_TRANS: Attagene TRANS-FACTORIAL HepG2 Assay for human Liver X Receptor alpha (LXRa) (AID 2282980); conditions: HepG2 Attagene TRANS reporter, LXRa transactivation
# Sequence of Oxysterols receptor LXR-alpha (Homo sapiens) (Q13133 whole entry, looked up, the tested form may be a part): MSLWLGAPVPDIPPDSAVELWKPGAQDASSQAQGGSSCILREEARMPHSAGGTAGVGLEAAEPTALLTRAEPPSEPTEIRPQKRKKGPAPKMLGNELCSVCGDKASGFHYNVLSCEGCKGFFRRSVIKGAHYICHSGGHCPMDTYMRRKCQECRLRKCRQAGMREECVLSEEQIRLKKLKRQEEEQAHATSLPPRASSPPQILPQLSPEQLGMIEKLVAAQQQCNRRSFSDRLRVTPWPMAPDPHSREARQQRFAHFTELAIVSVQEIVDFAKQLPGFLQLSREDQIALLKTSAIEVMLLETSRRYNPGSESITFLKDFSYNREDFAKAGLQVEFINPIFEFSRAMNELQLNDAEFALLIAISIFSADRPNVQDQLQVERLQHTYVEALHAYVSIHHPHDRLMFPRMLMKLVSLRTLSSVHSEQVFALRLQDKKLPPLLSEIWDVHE
# Procedure, shortened: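 HepG2 cells were transiently transfected with multiplexed reporter units driven by chimeric LXRa–GAL4 fusion proteins, then dosed for 24 h. Reporter mRNA was quantified by RT-PCR, fluorescent labelling and capillary electrophoresis; gain of signal fitted against DMSO baseline.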
# [18] = biological target: Oxysterols receptor LXR-beta (Homo sapiens) (UniProt P55055); test: ATG_LXRb_TRANS: Attagene TRANS-FACTORIAL HepG2 Assay for human Liver X Receptor beta (LXRb) (AID 2282981); conditions: HepG2 Attagene TRANS GAL4-LXRb reporter, mRNA
# Sequence of Oxysterols receptor LXR-beta (Homo sapiens) (P55055 whole entry, looked up, the tested form may be a part): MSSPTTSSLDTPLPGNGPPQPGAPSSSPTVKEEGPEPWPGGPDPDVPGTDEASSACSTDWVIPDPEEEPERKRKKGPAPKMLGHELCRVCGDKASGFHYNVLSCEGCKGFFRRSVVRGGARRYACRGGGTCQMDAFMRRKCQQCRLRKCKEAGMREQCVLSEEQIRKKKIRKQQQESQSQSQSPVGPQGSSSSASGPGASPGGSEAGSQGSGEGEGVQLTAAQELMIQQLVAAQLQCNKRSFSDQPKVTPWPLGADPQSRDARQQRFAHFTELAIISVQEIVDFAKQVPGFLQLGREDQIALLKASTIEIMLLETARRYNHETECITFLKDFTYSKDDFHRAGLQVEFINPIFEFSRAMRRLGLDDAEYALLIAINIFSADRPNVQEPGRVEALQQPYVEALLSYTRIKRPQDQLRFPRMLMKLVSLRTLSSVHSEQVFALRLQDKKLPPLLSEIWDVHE
# Procedure, shortened: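 Cells: HepG2, transiently transfected with GAL4-UAS reporter units plus LXRb-Gal4 fusion. Treatment: 24 h. Detection: reporter mRNA by RT-PCR, 6-FAM labelling, HpaI digestion, capillary electrophoresis.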
# [19] = biological target: Hepatocyte nuclear factor 4-alpha (Homo sapiens) (UniProt P41235); test: ATG_HNF4a_TRANS: Attagene TRANS-FACTORIAL HepG2 Assay for human Hepatocyte Nuclear Factor 4 alpha (HNF4a) (AID 2282982); conditions: HepG2 HNF4a transactivation reporter, mRNA readout
# Sequence of Hepatocyte nuclear factor 4-alpha (Homo sapiens) (P41235 whole entry, looked up): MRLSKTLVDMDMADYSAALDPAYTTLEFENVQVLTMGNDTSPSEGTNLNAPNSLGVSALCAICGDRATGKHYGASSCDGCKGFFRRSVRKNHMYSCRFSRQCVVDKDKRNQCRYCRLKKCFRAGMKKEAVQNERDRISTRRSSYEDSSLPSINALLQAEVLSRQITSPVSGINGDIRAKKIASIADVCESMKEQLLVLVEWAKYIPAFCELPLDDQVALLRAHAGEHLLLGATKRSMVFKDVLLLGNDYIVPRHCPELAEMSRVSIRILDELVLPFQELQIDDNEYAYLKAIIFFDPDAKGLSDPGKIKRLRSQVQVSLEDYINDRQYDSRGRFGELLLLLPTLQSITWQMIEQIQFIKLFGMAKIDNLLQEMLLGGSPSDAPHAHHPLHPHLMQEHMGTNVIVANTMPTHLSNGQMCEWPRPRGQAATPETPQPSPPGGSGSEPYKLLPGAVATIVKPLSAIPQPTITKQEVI
# Procedure, shortened: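 Transfected HepG2 reporter cells are dosed for 24 h; reporter RNA is reverse-transcribed, amplified, fluorescently labelled and HpaI-digested before CE sizing. Positive-direction fit against DMSO.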
smiles,measurement,setting,value
CC1(C)CN=C(NN=C(/C=C/c2ccc(C(F)(F)F)cc2)/C=C/c2ccc(C(F)(F)F)cc2)NC1,AC50,[1],4.22 µM (active)
same,outcome,[2],inactive
same,outcome,[3],inactive
same,AC50,[4],4.59 µM (active)
same,outcome,[5],inactive
same,outcome,[6],inactive
same,outcome,[7],inactive
same,outcome,[8],inactive
same,outcome,[9],inactive
same,outcome,[10],inactive
CO/N=C(/C(=O)OC)c1ccccc1COc1ccccc1C,outcome,[1],inactive
same,AC50,[2],13 µM (active)
same,outcome,[3],inactive
same,AC50,[4],2.6 µM (active)
same,AC50,[5],35.2 µM (active)
same,outcome,[11],inactive
same,outcome,[7],inactive
same,outcome,[8],inactive
same,outcome,[12],inactive
same,outcome,[13],inactive
same,outcome,[10],inactive
CC(O)C(F)(F)C(F)(F)F (stereo unspecified),outcome,[1],inactive
same,outcome,[2],inactive
same,outcome,[3],inactive
same,outcome,[4],inactive
same,outcome,[14],inactive
same,outcome,[5],inactive
same,outcome,[11],inactive
same,outcome,[6],inactive
same,outcome,[15],inactive
same,outcome,[16],inactive
same,outcome,[7],inactive
same,outcome,[8],inactive
same,outcome,[17],inactive
same,outcome,[18],inactive
same,outcome,[19],inactive
same,outcome,[12],inactive
same,outcome,[13],inactive
same,outcome,[10],inactive
Nc1ccc2ccccc2c1,outcome,[1],inactive
same,outcome,[2],inactive
same,outcome,[3],inactive
same,outcome,[4],inactive
same,outcome,[14],inactive
same,outcome,[5],inactive
same,outcome,[6],inactive
same,outcome,[15],inactive
same,outcome,[16],inactive
same,outcome,[18],inactive
same,outcome,[12],inactive
same,outcome,[13],inactive
same,outcome,[10],inactive
COC(N)=O,outcome,[1],inactive
same,outcome,[2],inactive
same,outcome,[5],inactive
same,outcome,[6],inactive
same,outcome,[15],inactive
same,outcome,[7],inactive
same,outcome,[17],inactive
same,outcome,[19],inactive
same,outcome,[12],inactive
same,outcome,[10],inactive
CCOP(=S)(S)OCC,outcome,[1],inactive
same,outcome,[2],inactive
same,outcome,[3],inactive
same,outcome,[4],inactive
same,outcome,[5],inactive
same,outcome,[11],inactive
same,outcome,[15],inactive
same,outcome,[8],inactive
same,outcome,[17],inactive
same,outcome,[18],inactive
same,outcome,[12],inactive
same,outcome,[13],inactive
same,outcome,[10],inactive
O=C(O)C(F)(OC(F)(F)C(F)(F)C(F)(F)F)C(F)(F)F (stereo unspecified),outcome,[1],inactive
same,outcome,[2],inactive
same,outcome,[3],inactive
same,outcome,[4],inactive
same,outcome,[14],inactive
same,outcome,[5],inactive
same,outcome,[11],inactive
same,outcome,[6],inactive
same,outcome,[15],inactive
same,outcome,[16],inactive
same,outcome,[7],inactive
same,outcome,[8],inactive
same,outcome,[17],inactive
same,outcome,[18],inactive
same,outcome,[19],inactive
same,outcome,[12],inactive
same,outcome,[13],inactive
same,outcome,[10],inactive
CCOP(=S)(OCC)SCSCC,outcome,[1],inactive
same,AC50,[2],35.4 µM (active)
same,AC50,[4],27.4 µM (active)
same,outcome,[5],inactive
same,outcome,[7],inactive
same,outcome,[8],inactive
same,outcome,[12],inactive
same,outcome,[9],inactive
same,outcome,[10],inactive
Nc1ccc([N+](=O)[O-])cc1Cl,outcome,[1],inactive
same,outcome,[2],inactive
same,outcome,[4],inactive
same,outcome,[5],inactive
same,outcome,[11],inactive
same,outcome,[6],inactive
same,outcome,[15],inactive
same,outcome,[7],inactive
same,outcome,[8],inactive
same,outcome,[17],inactive
same,outcome,[18],inactive
same,outcome,[19],inactive
same,outcome,[13],inactive
same,outcome,[10],inactive
